Test results taken from the supplement of paper PMC10849652.
Targets with a hit are over-represented here; the source holds about 7,900 in all. About 0.6% of all pairs of compound and target were hits.

Compound: O=C(CCCCCCNC(=O)c1cnc(N(c2ccccc2)c2ccccc2Cl)nc1)NO [citarinostat]
Assay: log2 fold change, soluble protein after heating vs DMSO (PISA); higher = thermal stabilisation; K562 cells, 10 uM, 30 min; active = over 0.2 and 3.5 SD of the protein, either way, in both replicates (recomputed)
Outline: (§1)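 K562 cells at 2×10^6 cells/mL were exposed to 10 μM compound for 30 min, then aliquots were heated for 3 min across 48°C-58°C, pooled, and extracted in PBS containing 0.5% NP-40 at 4°C. The supernatant after 21,000xg for 90 min was taken as soluble protein and measured by TMTpro 16plex LC-MS/MS with channel sums equalised. Thermal stability is reported relative to control samples, with values from duplicates. Fold changes are given on a log2 scale.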

Chain of UniProt Q8TDD5 (Q8TDD5 whole entry, looked up): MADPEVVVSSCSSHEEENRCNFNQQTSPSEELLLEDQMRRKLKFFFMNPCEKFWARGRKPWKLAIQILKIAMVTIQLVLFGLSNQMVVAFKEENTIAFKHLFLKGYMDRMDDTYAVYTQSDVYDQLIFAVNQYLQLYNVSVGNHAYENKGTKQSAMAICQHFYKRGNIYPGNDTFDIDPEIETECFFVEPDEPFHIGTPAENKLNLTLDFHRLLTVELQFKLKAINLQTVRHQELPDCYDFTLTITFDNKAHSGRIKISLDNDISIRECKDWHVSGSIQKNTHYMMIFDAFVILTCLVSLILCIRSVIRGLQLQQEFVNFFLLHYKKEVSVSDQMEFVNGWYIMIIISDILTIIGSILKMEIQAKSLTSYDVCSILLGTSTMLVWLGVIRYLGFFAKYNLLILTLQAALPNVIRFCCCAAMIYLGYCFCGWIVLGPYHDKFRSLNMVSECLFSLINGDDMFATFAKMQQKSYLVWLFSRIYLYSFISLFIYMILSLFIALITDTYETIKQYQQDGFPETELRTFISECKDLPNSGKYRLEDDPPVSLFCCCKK
Chain of UniProt O15243 (O15243 whole entry, looked up): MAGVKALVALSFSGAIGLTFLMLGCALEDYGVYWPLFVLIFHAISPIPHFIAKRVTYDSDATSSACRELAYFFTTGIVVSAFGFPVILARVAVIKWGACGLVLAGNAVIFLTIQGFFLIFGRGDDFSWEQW
Chain of UniProt Q9P244 (Q9P244 whole entry, looked up): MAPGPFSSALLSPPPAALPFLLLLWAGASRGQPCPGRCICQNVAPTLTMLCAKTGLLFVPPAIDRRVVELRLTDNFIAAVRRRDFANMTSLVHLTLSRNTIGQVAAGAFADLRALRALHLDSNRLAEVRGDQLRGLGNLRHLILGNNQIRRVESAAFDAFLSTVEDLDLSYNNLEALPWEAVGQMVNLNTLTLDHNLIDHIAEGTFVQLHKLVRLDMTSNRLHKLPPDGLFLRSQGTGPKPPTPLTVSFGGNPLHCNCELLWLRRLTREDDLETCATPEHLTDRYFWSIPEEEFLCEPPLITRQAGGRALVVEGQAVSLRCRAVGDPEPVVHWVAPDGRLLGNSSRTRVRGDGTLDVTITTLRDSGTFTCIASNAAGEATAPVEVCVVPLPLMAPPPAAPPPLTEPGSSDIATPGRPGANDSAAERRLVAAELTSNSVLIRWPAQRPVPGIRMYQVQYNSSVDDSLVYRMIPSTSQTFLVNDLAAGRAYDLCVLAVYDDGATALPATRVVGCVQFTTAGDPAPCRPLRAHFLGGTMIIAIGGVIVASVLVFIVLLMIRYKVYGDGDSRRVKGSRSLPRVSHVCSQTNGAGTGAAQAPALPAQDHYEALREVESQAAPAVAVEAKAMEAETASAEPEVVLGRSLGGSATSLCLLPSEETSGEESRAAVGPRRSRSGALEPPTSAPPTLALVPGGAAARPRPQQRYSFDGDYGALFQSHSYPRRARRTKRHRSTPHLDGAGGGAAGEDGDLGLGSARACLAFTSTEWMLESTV
Chain of UniProt Q8NHS3 (Q8NHS3 whole entry, looked up): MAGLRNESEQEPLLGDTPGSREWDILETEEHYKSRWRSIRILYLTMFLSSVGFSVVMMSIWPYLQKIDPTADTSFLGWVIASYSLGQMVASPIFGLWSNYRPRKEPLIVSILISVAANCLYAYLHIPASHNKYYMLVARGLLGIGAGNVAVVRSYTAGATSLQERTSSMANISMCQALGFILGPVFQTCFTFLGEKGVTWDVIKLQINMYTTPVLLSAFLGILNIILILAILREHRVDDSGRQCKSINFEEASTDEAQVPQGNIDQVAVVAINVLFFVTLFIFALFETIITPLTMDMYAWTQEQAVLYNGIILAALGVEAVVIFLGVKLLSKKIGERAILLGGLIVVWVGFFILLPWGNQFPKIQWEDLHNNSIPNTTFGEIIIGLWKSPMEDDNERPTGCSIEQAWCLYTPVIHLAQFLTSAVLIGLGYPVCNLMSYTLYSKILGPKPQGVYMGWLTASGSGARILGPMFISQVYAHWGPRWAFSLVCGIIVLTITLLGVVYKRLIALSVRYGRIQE
Chain of UniProt O60333 (O60333 whole entry, looked up): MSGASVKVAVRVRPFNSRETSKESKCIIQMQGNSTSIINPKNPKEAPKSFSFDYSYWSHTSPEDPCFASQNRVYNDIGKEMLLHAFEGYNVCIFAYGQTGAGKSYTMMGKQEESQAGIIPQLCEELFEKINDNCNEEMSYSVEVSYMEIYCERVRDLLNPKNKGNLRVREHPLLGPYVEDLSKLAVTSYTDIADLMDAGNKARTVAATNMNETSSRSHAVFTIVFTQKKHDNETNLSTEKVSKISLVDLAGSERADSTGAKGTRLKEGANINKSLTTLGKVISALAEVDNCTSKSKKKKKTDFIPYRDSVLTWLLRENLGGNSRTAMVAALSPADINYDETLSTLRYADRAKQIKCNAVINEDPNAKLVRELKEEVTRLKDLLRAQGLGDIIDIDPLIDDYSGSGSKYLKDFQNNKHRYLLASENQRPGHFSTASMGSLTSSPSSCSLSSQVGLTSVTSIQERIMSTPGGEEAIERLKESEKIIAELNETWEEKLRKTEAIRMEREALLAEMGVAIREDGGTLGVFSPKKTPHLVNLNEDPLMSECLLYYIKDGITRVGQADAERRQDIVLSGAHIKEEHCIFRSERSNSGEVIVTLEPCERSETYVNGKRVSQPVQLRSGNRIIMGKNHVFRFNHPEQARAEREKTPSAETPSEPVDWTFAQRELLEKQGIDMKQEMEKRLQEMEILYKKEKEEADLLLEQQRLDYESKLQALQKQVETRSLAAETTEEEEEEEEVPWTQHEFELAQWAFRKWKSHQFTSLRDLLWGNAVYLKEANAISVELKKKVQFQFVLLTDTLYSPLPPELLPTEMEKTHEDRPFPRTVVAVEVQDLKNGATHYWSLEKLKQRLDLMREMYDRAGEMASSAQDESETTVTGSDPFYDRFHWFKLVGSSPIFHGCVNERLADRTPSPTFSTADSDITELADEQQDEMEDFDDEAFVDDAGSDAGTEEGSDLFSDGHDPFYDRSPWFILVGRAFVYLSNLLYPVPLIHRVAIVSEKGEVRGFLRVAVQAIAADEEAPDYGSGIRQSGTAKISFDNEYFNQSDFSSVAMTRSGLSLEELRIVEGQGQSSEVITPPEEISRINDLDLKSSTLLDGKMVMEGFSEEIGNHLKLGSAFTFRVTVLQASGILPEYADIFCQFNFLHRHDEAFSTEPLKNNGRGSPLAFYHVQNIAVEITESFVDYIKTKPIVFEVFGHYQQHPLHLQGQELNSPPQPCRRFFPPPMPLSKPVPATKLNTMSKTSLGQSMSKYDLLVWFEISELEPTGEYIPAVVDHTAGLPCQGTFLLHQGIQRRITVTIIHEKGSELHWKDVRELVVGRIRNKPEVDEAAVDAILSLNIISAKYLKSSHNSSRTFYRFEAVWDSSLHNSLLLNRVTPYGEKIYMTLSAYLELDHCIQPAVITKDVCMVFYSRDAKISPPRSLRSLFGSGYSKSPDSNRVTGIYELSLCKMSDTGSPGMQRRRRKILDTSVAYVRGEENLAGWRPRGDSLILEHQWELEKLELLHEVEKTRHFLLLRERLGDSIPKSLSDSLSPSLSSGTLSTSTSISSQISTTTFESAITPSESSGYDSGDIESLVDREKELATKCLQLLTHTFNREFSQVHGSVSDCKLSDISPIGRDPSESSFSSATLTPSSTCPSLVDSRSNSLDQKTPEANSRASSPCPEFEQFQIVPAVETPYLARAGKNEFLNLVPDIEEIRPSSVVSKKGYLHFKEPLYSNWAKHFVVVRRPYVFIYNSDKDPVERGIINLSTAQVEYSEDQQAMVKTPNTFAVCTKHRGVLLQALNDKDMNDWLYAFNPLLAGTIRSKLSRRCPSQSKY
Chain of UniProt Q12906 (Q12906 whole entry, looked up): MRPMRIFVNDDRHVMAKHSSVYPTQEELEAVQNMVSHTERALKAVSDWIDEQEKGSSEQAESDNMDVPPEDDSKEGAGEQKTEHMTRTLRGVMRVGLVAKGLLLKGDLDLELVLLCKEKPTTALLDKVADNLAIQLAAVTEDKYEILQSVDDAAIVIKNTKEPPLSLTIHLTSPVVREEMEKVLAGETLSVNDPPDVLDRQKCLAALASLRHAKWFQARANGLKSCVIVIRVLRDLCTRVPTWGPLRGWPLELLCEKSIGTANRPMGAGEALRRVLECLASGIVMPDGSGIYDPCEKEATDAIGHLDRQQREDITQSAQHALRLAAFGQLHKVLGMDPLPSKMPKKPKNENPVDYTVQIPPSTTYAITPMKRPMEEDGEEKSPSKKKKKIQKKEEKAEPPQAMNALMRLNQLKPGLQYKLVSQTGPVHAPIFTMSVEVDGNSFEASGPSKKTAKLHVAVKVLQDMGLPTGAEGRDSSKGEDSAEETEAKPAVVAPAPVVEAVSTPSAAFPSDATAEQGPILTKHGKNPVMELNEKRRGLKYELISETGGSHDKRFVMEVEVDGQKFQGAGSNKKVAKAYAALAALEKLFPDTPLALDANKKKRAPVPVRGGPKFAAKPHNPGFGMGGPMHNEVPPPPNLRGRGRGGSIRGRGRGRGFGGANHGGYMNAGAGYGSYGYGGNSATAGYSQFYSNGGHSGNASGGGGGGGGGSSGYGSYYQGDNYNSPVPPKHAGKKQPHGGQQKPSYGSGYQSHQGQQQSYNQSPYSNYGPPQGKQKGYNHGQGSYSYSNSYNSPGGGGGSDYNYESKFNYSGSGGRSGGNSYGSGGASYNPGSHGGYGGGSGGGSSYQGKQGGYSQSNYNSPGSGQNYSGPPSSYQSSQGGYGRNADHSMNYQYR
Chain of UniProt A4D2B0 (A4D2B0 whole entry, looked up): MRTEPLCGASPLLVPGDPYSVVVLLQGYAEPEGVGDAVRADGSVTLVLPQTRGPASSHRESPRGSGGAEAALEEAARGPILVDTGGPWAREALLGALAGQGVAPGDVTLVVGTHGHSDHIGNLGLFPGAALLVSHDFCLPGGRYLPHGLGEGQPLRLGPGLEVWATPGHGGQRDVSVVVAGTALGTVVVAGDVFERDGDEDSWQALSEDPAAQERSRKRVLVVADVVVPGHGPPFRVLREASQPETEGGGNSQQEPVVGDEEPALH

log2 fold change, inactive:
MFSD12 isoform 3 (UniProt Q6NUT3) 0.1
MAP4K4 isoform 6 (UniProt O95819) 0.114
MFSD8 (UniProt Q8NHS3) -0.003
MARCHF3 (UniProt Q86UD3) -0.133
LEPROT (UniProt O15243) 0.125
LAMP2 isoform 2 (UniProt P13473) 0.061
LRFN1 (UniProt Q9P244) -0.06
MCM10 (UniProt Q7L590) 0.143
KIZ (UniProt Q2M2Z5) -0.094
ITPRID2 (UniProt P28290) -0.029
MAP4K2 (UniProt Q12851) 0.116
LAPTM4B (UniProt Q86VI4) 0.092
KXD1 (UniProt Q9BQD3) 0.042
ILF3 (UniProt Q12906) -0.134
MAGEA8 (UniProt P43361) 0.012
ING5 (UniProt Q8WYH8) 0.115
KCNK5 (UniProt O95279) 0.198
MBLAC1 (UniProt A4D2B0) 0.01
KIF1B isoform 3 (UniProt O60333) 0.043
MCOLN3 (UniProt Q8TDD5) 0.095

Compound: O=C(O)c1ccc2c(c1)nc(Nc1cccc(Cl)c1)c1ccncc12 [silmitasertib]
Assay: as above
Outline: as §1

log2 fold change, inactive:
MAP4K4 isoform 6 (UniProt O95819) -0.202
MFSD8 (UniProt Q8NHS3) 0.069
LEPROT (UniProt O15243) 0.005
LAMP2 isoform 2 (UniProt P13473) 0.003
MCM10 (UniProt Q7L590) -0.129
IKZF1 isoform 2 (UniProt Q13422) 0.063
LIN52 (UniProt Q52LA3) -0.045
LSR isoform 3 (UniProt Q86X29) 0.062
LAPTM4B (UniProt Q86VI4) 0.025
KXD1 (UniProt Q9BQD3) -0.113
LOX (UniProt P28300) 0.187
ILF3 (UniProt Q12906) 0.181
JAK3 (UniProt P52333) -0.003
MED29 (UniProt Q9NX70) 0.133
ING5 (UniProt Q8WYH8) -0.013
KCNK5 (UniProt O95279) 0.093
MBLAC1 (UniProt A4D2B0) -0.082
KIF1B isoform 3 (UniProt O60333) -0.057
MCOLN3 (UniProt Q8TDD5) 0.083

Compound: O=C1NC(=O)C(c2cnc3ccccn23)=C1c1cn2c3c(cc(F)cc13)CN(C(=O)N1CCCCC1)CC2
Assay: as above
Outline: as §1

log2 fold change, inactive:
MFSD8 (UniProt Q8NHS3) -0.007
MAML1 (UniProt Q92585) 0.025
LRRFIP1 isoform 4 (UniProt Q32MZ4) -0.019
MARCHF3 (UniProt Q86UD3) -0.014
LEPROT (UniProt O15243) 0.261
LAMP2 isoform 2 (UniProt P13473) 0.027
LRFN1 (UniProt Q9P244) 0.036
MCM10 (UniProt Q7L590) 0.134
ITPRID2 (UniProt P28290) -0.208
KXD1 (UniProt Q9BQD3) 0.131
MAPK7 (UniProt Q13164) 0
ILF3 (UniProt Q12906) 0.174
JAK3 (UniProt P52333) 0.002
LSR (UniProt M0QZL9) -0.074
KCNK5 (UniProt O95279) 0.004

Compound: c1cc(OCCN2CCCCC2)cc(-c2n[nH]c3ccc(-c4nnc[nH]4)cc23)c1
Assay: as above
Outline: as §1

log2 fold change, inactive:
MFSD12 isoform 3 (UniProt Q6NUT3) -0.162
MAP4K4 isoform 6 (UniProt O95819) 0.143
MFSD8 (UniProt Q8NHS3) -0.129
MARCHF3 (UniProt Q86UD3) -0.26
LEPROT (UniProt O15243) -0.072
LAMP2 isoform 2 (UniProt P13473) -0.275
LRFN1 (UniProt Q9P244) 0.716
MCM10 (UniProt Q7L590) 0.107
KIZ (UniProt Q2M2Z5) 0.045
ITPRID2 (UniProt P28290) 0.211
MAP4K2 (UniProt Q12851) -0.22
LAPTM4B (UniProt Q86VI4) -0.178
KXD1 (UniProt Q9BQD3) -0.055
ILF3 (UniProt Q12906) -0.218
MAGEA8 (UniProt P43361) -0.008
ING5 (UniProt Q8WYH8) -0.008
KCNK5 (UniProt O95279) 0.005
MBLAC1 (UniProt A4D2B0) -0.067
KIF1B isoform 3 (UniProt O60333) -0.55
MCOLN3 (UniProt Q8TDD5) 0.159
